Results: ChEMBL document CHEMBL3988442, “University of Dundee, Small-Polar-MMV Screening Library” (2021)
Hit rate of the full screen: of about 48,000 compounds, about 13,000 (27%) showed an effect of 50% or more. The list shows a part of the results.

Each molecule was assayed on Wolbachia pipientis (assay: Anti-Wolbachia Cell-Based Screen). Conditions: 5 µM.
Assay type: functional
Parameters: scale not given: in the data most compounds retested in dose-response had high values
For `COc1c(C)cnc(CN(C)C(=O)c2ccc(C3CCCO3)s2)c1C` (centres undefined), the “Percent Effect” value was -4.342%. For `Cc1noc(C2CCCN(C(=O)c3scnc3Cl)C2)n1` (centres undefined), the “Percent Effect” value was 3.125%. In the case of `COc1nn(C)cc1C(=O)NCC(=O)NCc1cccnc1`, the “Percent Effect” value is reported as -2.836%. For `CN(CCCc1ccccc1)C(=O)c1cn2c(n1)CNCC2`, the “Percent Effect” value was 13.8%. In the case of `CS(=O)(=O)NC1CCN(C(=O)NCc2cccnc2)CC1`, the “Percent Effect” value is reported as 127.5%. In the case of `CN(C)C1Cc2ccccc2N(S(=O)(=O)c2cccc(C#N)c2)C1` (centres undefined), the “Percent Effect” value is reported as -17.15%. For `CC(C)N1CCC(c2cnc(-c3cn[nH]c3)cn2)CC1`, the “Percent Effect” value was 107.4%. `Cc1nnc(C(C)Nc2ccc(OCCc3ccccc3)nc2)o1` (centres undefined) was tested, and the “Percent Effect” value was -0.9062%. `CC(O)CN1CCC(CN(C)Cc2cc(C#N)ccc2F)CC1` (centres undefined) was tested, and the “Percent Effect” value was -5.082%. In the case of `Cc1ccc(CN2CCC3(CC2)CN(c2ccccc2)C(=O)CO3)o1.O=C(O)C(F)(F)F`, the “Percent Effect” value is reported as 119.8%. For `Cc1nc(C2(NCc3ccc(C#N)cc3F)CCCC2)no1`, the “Percent Effect” value was 14.6%. `CC(C)(NS(C)(=O)=O)c1nc(-c2ccc(F)cc2Cl)no1` was tested, and the “Percent Effect” value was 95.59%. With `CCN(CC)C(=O)c1ccc(CNc2cncc(-n3cccn3)n2)cc1` the “Percent Effect” value was 118.2%. `CC(C)N(C)S(=O)(=O)N1CCN(Cc2ccco2)CC1` was tested, and the “Percent Effect” value was -10.02%. `CCc1nnc2n1CC(CNCc1nc(-c3ccsc3)no1)CC2` (centres undefined) was tested, and the “Percent Effect” value was -16.4%. `CN(C)CCCNC(=O)c1cc(Br)c2c(c1)OCCO2` was tested, and the “Percent Effect” value was -6.944%. `O=C(O)c1csc(S(=O)(=O)N2CCN(Cc3c(F)cccc3Cl)CC2)c1` was tested, and the “Percent Effect” value was 1.307%. `CC1CCCCN1C(=O)c1nc2c(n1C(C)C)CCN(C)C2.O=C(O)C(F)(F)F` (centres undefined) was tested, and the “Percent Effect” value was 0.8763%. `O=C(CCC1CCCN(C(=O)CCN2CCCCO2)C1)N1CCCC1` (centres undefined) was tested, and the “Percent Effect” value was 3.672%. In the case of `O=C(NCCN1CCCCC1)c1ccn(-c2ccccc2)n1`, the “Percent Effect” value is reported as 106.8%. `COc1ccc(CC(=O)N2CCC(c3nnc4n3CCC4)CC2)cc1F` was tested, and the “Percent Effect” value was -6.133%. For `CCN1CCN2CCCN(S(=O)(=O)c3cccc(F)c3)C2C1=O` (centres undefined), the “Percent Effect” value was 4.508%. With `CC(C)(C)NC(=O)Cn1nc(C2CC2)cc(C(F)(F)F)c1=O` the “Percent Effect” value was -6.94%. For `Cc1nc(N(C)C)nc2c1COCC21CCN(C(=O)NC(C)C)C1` (centres undefined), the “Percent Effect” value was 14.65%. With `COC(=O)c1cccc(C(=O)N2CCCCC2CCn2ccnc2C)c1` (centres undefined) the “Percent Effect” value was -0.7359%. `COc1c(C)cnc(CN2CCOC(Cn3nc(C)nc3C)C2)c1C` (centres undefined) was tested, and the “Percent Effect” value was -9.057%. `CN1Cc2nnc(C3CCOCC3)n2C(Cc2c[nH]cn2)C1` (centres undefined) was tested, and the “Percent Effect” value was -4.297%. For `Cc1ccc(-c2nc(CN3CCC(C(=O)N(C)C)CC3)cs2)o1`, the “Percent Effect” value was 9.027%. With `COc1ccc(S(=O)(=O)N2CCOC(Cn3ccnc3)C2)cc1.Cc1ccc(S(=O)(=O)O)cc1` (centres undefined) the “Percent Effect” value was 106.9%. With `Cc1ccc(NC(=O)CN(C)C(=O)c2ccc(-n3cccc3)nc2)nc1` the “Percent Effect” value was -2.8%. With `Cc1ccc(NCc2cn3c(n2)CN(Cc2ccoc2)CC3)nn1.O=C(O)C(F)(F)F.O=C(O)C(F)(F)F` the “Percent Effect” value was 8.385%. With `C/C(=C/c1ccccc1)CNCc1cccc(C(N)=O)c1` the “Percent Effect” value was -6.417%. In the case of `COc1ccc(Cn2c(C3CCNCC3)cc3cccnc32)cc1.Cl`, the “Percent Effect” value is reported as 109.4%. For `CCc1cnc(N2C[C@H]3C[C@H](C(=O)N4CCOCC4)[C@@H](C2)O3)nc1.O=C(O)C(F)(F)F`, the “Percent Effect” value was 104.4%. `CC(C)c1ncc(CN2C[C@@H](CN3CCC(CO)CC3)[C@@H](CO)C2)cn1` was tested, and the “Percent Effect” value was 1.413%. In the case of `CCCN1CCN(C(=O)CCn2nc(C(F)(F)F)c(Br)c2C)CC1`, the “Percent Effect” value is reported as 94.07%. For `COC(=O)c1ccc(NC(=O)NC2CCc3[nH]ncc3C2)cc1` (centres undefined), the “Percent Effect” value was -3.404%. `O=C(NCc1ccco1)[C@H]1C[C@H]2OCC[C@H]2N(C(=O)c2ccnnc2)C1` was tested, and the “Percent Effect” value was 110.4%. For `CCOCc1ncn2c1CN(C(=O)c1ccoc1)CC2`, the “Percent Effect” value was -9.138%. For `COCC1CN(Cc2ccc(F)cc2)Cc2nnn(CC3CC3)c21.O=C(O)C(F)(F)F` (centres undefined), the “Percent Effect” value was -1.939%. With `COc1ccc([C@@H]2CN(C(=O)CCc3cc(Cl)no3)C[C@H]2N(C)C)cc1` the “Percent Effect” value was -5.122%. `CCn1ccnc1CN(C)C1CCCN(Cc2ccccc2F)C1` (centres undefined) was tested, and the “Percent Effect” value was -12.96%. For `COCCO[C@@H]1CCN(Cc2csc(C)n2)[C@H]1Cc1ccccc1.O=C(O)C(F)(F)F`, the “Percent Effect” value was -4.722%. For `CN(CC(N)=O)C(=O)c1cnc(-c2ccc(Cl)s2)s1`, the “Percent Effect” value was 2.419%. For `COc1ccc(CNCC2CCN(c3ccccc3OC)C2)cc1O` (centres undefined), the “Percent Effect” value was 114.3%. For `O=C(O)C1(n2ccc(-c3ccco3)n2)CCN(Cc2cccs2)CC1`, the “Percent Effect” value was 77.42%. In the case of `Cc1cc(-c2cccc(C(=O)O)c2)nc(C2CCN(C(C)C)CC2)n1`, the “Percent Effect” value is reported as 102.4%. For `O=C(Cn1cccn1)NCC(c1cccs1)N1CCCC1` (centres undefined), the “Percent Effect” value was -1.128%. `CCN1Cc2cc(OC)ccc2N(CC(C)(C)O)CCC1=O` was tested, and the “Percent Effect” value was 102.5%. In the case of `CCC(C)Oc1ccc(CNCCc2c[nH]cn2)cc1Cl` (centres undefined), the “Percent Effect” value is reported as 95.83%. In the case of `CN(CC(=O)N(C)C(c1cccnc1)c1ccc(F)c(F)c1)C1CC1` (centres undefined), the “Percent Effect” value is reported as 12%. For `CCOCc1nc2c(c(N3CC=CC3)n1)CCN(C1CCOCC1)CC2`, the “Percent Effect” value was -25.57%. For `CCN(C)c1ncnc2c1CCN(C(=O)c1ccccn1)CC2.O=C(O)C(F)(F)F.O=C(O)C(F)(F)F`, the “Percent Effect” value was -0.1551%. `CCC(=O)N1CCCN(c2cncc(-n3nc(C)cc3C)n2)CC1` was tested, and the “Percent Effect” value was -2.482%. For `Cc1cnc(NC(=O)N2CCCCCC2)s1`, the “Percent Effect” value was -6.378%. `CC(C)c1ncc2c(n1)CN(Cc1nc3c(F)cccc3[nH]1)CC2` was tested, and the “Percent Effect” value was -0.8884%. `O=C(O)C(F)(F)F.O=S(=O)(C1CC1)N1CC[C@]2(C[C@@H](Oc3ccccn3)CO2)C1` was tested, and the “Percent Effect” value was -7.855%. `NC1(c2nc(-c3cccs3)cc(=O)[nH]2)CCCC1` was tested, and the “Percent Effect” value was 0.7263%. For `CCc1nnc(CN2CCCC(c3cc(C(F)(F)F)[nH]n3)C2)o1` (centres undefined), the “Percent Effect” value was -1.93%. With `Cc1nc(COc2ccc(N(C)S(C)(=O)=O)cc2)sc1C` the “Percent Effect” value was 78.79%. `CNC(=O)c1ccc(OC)c(NCc2noc(-c3ccsc3)n2)c1` was tested, and the “Percent Effect” value was -18.11%. For `O=C(NCc1cn2c(n1)CN(Cc1cccnc1)CC2)C1CCC1.O=C(O)C(F)(F)F.O=C(O)C(F)(F)F`, the “Percent Effect” value was -2.2%. For `Cc1cc(C)nc(N2CCC(c3cncc(-n4ccnc4)n3)CC2)n1`, the “Percent Effect” value was 132.5%. For `O=C(CCC(=O)N1CCc2ccccc2C1)c1cccs1`, the “Percent Effect” value was 11.35%.
